In the library only some 3% were active in any assay of this set; here they are far more common.
Wnt bcat act = activates Wnt/beta-catenin signaling in a reporter cell assay; activator, plate reader; activation, % at 9.35 µM; hit rate 1.2% among 300,000; AID 743398; in the data active = activation above about 30%, passing the limit was not always enough; inconclusive = no clear call, values can overlap the other calls
MITF act = increases MITF-driven TRPM1 promoter luciferase signal; SK-MEL-5 TRPM1-promoter luciferase, 24 h; % of positive control, neutral wells = 0; activation, % at 12.5 µM; hit rate 0.75% among 300,000; AID 588334;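 active = mean activation of at least 80% with every replicate also reaching 80%; inconclusive = mean reaches 80% but some replicate falls short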
esBAF inh = SWI/SNF esBAF complex inhibition | mouse ES cells, Bmi1-luciferase knock-in reporter, 24 h; 100% = twice the neutral-well signal | hit rate 2% among 350,000 | reporter increase, % at 12.5 µM; in the data active = activation above about 40%; inconclusive = no clear call, values can overlap the other calls;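 also: a rise in the Bmi1 reporter signal indicates esBAF inhibition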
Glyco luc inh = blocks N-linked glycosylation in D54 reporter cells | D54 ERlucT glycosylation luciferase reporter, 24 h; percent of 100 nM tunicamycin response | reporter increase, % at 12.5 µM | hit rate 0.23% among 360,000 | AID 588692;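 active = mean luciferase reporter signal, scaled so untreated is 0 and the glycosylation-blocking control 100, at or above a set limit in every replicate; inconclusive = mean reaches the limit but not every replicate does; inactive = mean below the limit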;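 also: luciferase carries N-glycosylation sites so blocking glycosylation raises the light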
Vif inh = blocks HIV Vif function; inhibition, % at 7.49 µM; hit rate 0.35% among 340,000; HEK293T cells, Vif self-association by quenched fluorescence, imaging, 24 h; in the data active = inhibition above about 50%, passing the limit was not always enough; inconclusive = no clear call, values can overlap the other calls; inactive = below about 31%
PfHsp90 yeast 2 = growth inhibition of yeast expressing Plasmodium Hsp90. S. cerevisiae expressing PfHsp90, BacTiter-Glo ATP, 48 h; yeast lacking PDR1 and PDR3 efflux regulators. inhibition, % at 9.4 µM. hit rate 0.32% among 310,000. AID 504621;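 active = every replicate shows inhibition above about 80%, whatever the replicate mean, limit read from the data; inconclusive = mean inhibition reaches the set limit but some replicate falls short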
Hits are given with their value.

For CC1=NNC(=O)/C1=C\c1cn(-c2ccccc2)nc1-c1cccs1 the results were Wnt bcat act inactive, MITF act inactive, Glyco luc inh inactive, Vif inh inconclusive and PfHsp90 yeast 2 110.1.
Screening O=C(CCN1C(=O)c2cccc3cccc(c23)C1=O)N1CCOCC1 returned Wnt bcat act inactive, MITF act 83, esBAF inh 53, Glyco luc inh inactive and Vif inh inactive.
For C#CCN1C(=O)S/C(=C\c2ccc(-c3ccc(Cl)c(C(=O)O)c3)o2)C1=O the results were Wnt bcat act 31.1, MITF act inactive, esBAF inh inactive, Glyco luc inh inactive, Vif inh inactive and PfHsp90 yeast 2 inactive.
`O=C(OCC(=O)c1c[nH]c2ccccc12)c1ccc([N+](=O)[O-])s1` gave Wnt bcat act inactive, MITF act inactive, esBAF inh inactive, Glyco luc inh inactive, Vif inh inactive and PfHsp90 yeast 2 110.
For Cc1ccc(C(=O)COC(=O)c2cccs2)cc1 the results were Wnt bcat act 52.2, MITF act inactive and PfHsp90 yeast 2 inactive.
`O=c1oc2ccccc2cc1NCc1ccccc1O` gave Wnt bcat act inactive, MITF act 96, esBAF inh 63, Glyco luc inh inactive, Vif inh inactive and PfHsp90 yeast 2 inactive.
COc1ccc(Cc2nc(-c3ccncc3)no2)cc1 was read as Wnt bcat act inactive, MITF act inactive, Glyco luc inh inactive, Vif inh inactive and PfHsp90 yeast 2 inactive.
Screening Cc1ccc2c(Cl)cc(Cl)c(OCC(=O)Nc3cc(S(=O)(=O)N(C)C)ccc3C)c2n1 returned Wnt bcat act inactive, MITF act inactive, Glyco luc inh inactive, Vif inh inactive and PfHsp90 yeast 2 inactive.
For CC(=O)Nc1ccc(NC(=O)COC(=O)c2ccco2)cc1 the results were Wnt bcat act inactive, MITF act inactive, Glyco luc inh inactive, Vif inh inactive and PfHsp90 yeast 2 inactive.
CC1=C(C(=O)OCC2CCCO2)C(c2coc3ccccc3c2=O)C2=C(CC(C)(C)CC2=O)N1 (stereo not given) was read as Wnt bcat act inactive, MITF act inactive, Glyco luc inh inactive, Vif inh inactive and PfHsp90 yeast 2 inactive.
COc1ccc(NC(=O)C2CCN(S(C)(=O)=O)CC2)cc1OC was read as Wnt bcat act inactive, esBAF inh inactive, Glyco luc inh inactive, Vif inh inactive and PfHsp90 yeast 2 inactive.
Screening Cn1c(=O)[nH]c(=O)c2c1nc1n2CCN1Cc1ccccc1 returned MITF act inactive, esBAF inh inactive, Glyco luc inh inactive and PfHsp90 yeast 2 inactive.
`Cn1c(=O)[nH]c(=O)c2c1nc([N+](=O)[O-])n2Cc1ccccc1` gave Wnt bcat act inactive, MITF act inactive, Glyco luc inh inactive, Vif inh 99 and PfHsp90 yeast 2 inactive.
`COC(=O)c1ccc(-c2noc(CN(Cc3ccncc3)CC3CCCO3)n2)cc1` (stereo not given) gave Wnt bcat act inactive, MITF act inactive, Glyco luc inh inactive, Vif inh inactive and PfHsp90 yeast 2 inactive.
Screening Cc1cc(Cl)ccc1NC(=O)CN1C(=O)CSc2ccc(S(=O)(=O)N3CCOCC3)cc21 returned Wnt bcat act inactive, MITF act inactive, esBAF inh inactive, Glyco luc inh inactive, Vif inh inactive and PfHsp90 yeast 2 inactive.
COc1ccc(-c2csc(NC(C)=O)n2)cc1OC was read as Wnt bcat act inactive, esBAF inh inactive, Glyco luc inh inactive and Vif inh inactive.
O=C(c1ccncc1)N1C[C@H]2[C@@H](c3ccccc31)[C@@H](CO)N2C(=O)c1ccccc1F was read as esBAF inh inactive.
CN(C(=O)c1ccco1)c1nc(-c2ccc(Cl)cc2)cs1 was read as Wnt bcat act inactive, MITF act inactive, esBAF inh inactive, Glyco luc inh inactive, Vif inh inactive and PfHsp90 yeast 2 inactive.
CCOc1cccc(/C=C/c2ccc3cccc(O)c3n2)c1O was read as Wnt bcat act 48, MITF act inactive, esBAF inh 87, Glyco luc inh inactive, Vif inh inactive and PfHsp90 yeast 2 inactive.
C=CCNC(=O)/C(C#N)=C/c1c(C)nn(-c2ccc(Cl)cc2)c1Cl was read as Wnt bcat act inactive, MITF act inactive, Glyco luc inh 26, Vif inh inactive and PfHsp90 yeast 2 inactive.
O=C(Nc1nnc(-c2ccc3c(c2)OCCO3)o1)C1CCCCC1 was read as Wnt bcat act 33, MITF act inactive, Glyco luc inh inactive, Vif inh inactive and PfHsp90 yeast 2 inactive.
Screening Cc1cccc(-n2ncc3c(NCCCn4ccnc4)ncnc32)c1 returned Wnt bcat act inactive, esBAF inh 49, Glyco luc inh inactive, Vif inh inactive and PfHsp90 yeast 2 inactive.
For Cc1ccc(NC(=O)Nc2ccc3c(c2)N(C)C(=O)CS3)nc1 the results were Wnt bcat act inactive, MITF act inconclusive, esBAF inh inconclusive, Glyco luc inh inactive, Vif inh inactive and PfHsp90 yeast 2 inactive.
Cc1cccc(C2=NC(C(F)(F)F)(C(F)(F)F)c3c(n(-c4ccc(F)cc4)c(=O)[nH]c3=O)N2)c1 was read as Wnt bcat act inactive, MITF act inactive, Glyco luc inh inactive, Vif inh inactive and PfHsp90 yeast 2 inactive.
Screening CN(C)/C=N/c1sc2c(c1C#N)CCCCC2 returned Wnt bcat act inactive, MITF act inactive, esBAF inh 54, Glyco luc inh inactive, Vif inh inactive and PfHsp90 yeast 2 inactive.
For CC(=O)N1CCCN(C(=O)c2cc(COc3c(F)cccc3F)on2)CC1 the results were Wnt bcat act inactive, MITF act inactive, Glyco luc inh inactive and PfHsp90 yeast 2 inactive.
For Cc1ccnc(NC(=O)Nc2ccc3c(c2)N(C)C(=O)CS3)c1 the results were Wnt bcat act inactive, MITF act 187, Glyco luc inh inconclusive, Vif inh inactive and PfHsp90 yeast 2 inactive.
Screening O=C(c1cc2ncccn2n1)N1CCc2c([nH]c3ccccc23)C1c1ccccc1F (stereo not given) returned Wnt bcat act inactive, MITF act inactive, esBAF inh inactive, Glyco luc inh inactive, Vif inh inactive and PfHsp90 yeast 2 inactive.
`CCOc1ccc(C(=O)N(CC)CC(=O)Nc2ccc3c(c2)OCCO3)cc1OCC` gave Wnt bcat act inactive, MITF act inactive, esBAF inh inactive, Glyco luc inh inactive and Vif inh inactive.
O=Cc1ccc(OCc2ccccn2)cc1 was read as Wnt bcat act inactive, MITF act inactive, esBAF inh inactive, Glyco luc inh inactive, Vif inh inactive and PfHsp90 yeast 2 inactive.
For O=[N+]([O-])c1ccc(NC(=S)N2CCCC2)cc1 the results were Wnt bcat act inactive, esBAF inh inactive, Glyco luc inh inactive, Vif inh inactive and PfHsp90 yeast 2 inactive.
Cc1ccc(S(=O)(=O)n2ccc(-c3ccc(OCc4c(F)cccc4Cl)cc3)n2)cc1 was read as Wnt bcat act inactive, esBAF inh inactive, Glyco luc inh inactive and Vif inh inactive.
For CC(=O)NCC1(O)CCCC(C)C1 (stereo not given) the results were Wnt bcat act 40.8, MITF act inactive, Glyco luc inh inactive, Vif inh inactive and PfHsp90 yeast 2 inactive.
`O=C(/C=C/c1ccc2c(c1)OCO2)c1ccccn1` gave Wnt bcat act inactive, esBAF inh 38.4, Glyco luc inh inactive, Vif inh inactive and PfHsp90 yeast 2 inactive.

Source: PubChem
